Screens: PubChem BioAssay, National Center for Advancing Translational Sciences (NCATS)
Only some compounds are listed: those with a hit (about 18% of all), similar ones and a draw of the others.
GCN5L2 inh = inhibitors of human GCN5L2 histone acetyltransferase. hit rate 0.21% among 390,000. Q92830. GCN5L2 HAT assay, ThioGlo1 CoA-SH fluorescence. Potency, µM (doses to about 58.9 µM), actives largely listed as inhibitors. AID 504327
Target sequence (Q92830 whole entry, looked up): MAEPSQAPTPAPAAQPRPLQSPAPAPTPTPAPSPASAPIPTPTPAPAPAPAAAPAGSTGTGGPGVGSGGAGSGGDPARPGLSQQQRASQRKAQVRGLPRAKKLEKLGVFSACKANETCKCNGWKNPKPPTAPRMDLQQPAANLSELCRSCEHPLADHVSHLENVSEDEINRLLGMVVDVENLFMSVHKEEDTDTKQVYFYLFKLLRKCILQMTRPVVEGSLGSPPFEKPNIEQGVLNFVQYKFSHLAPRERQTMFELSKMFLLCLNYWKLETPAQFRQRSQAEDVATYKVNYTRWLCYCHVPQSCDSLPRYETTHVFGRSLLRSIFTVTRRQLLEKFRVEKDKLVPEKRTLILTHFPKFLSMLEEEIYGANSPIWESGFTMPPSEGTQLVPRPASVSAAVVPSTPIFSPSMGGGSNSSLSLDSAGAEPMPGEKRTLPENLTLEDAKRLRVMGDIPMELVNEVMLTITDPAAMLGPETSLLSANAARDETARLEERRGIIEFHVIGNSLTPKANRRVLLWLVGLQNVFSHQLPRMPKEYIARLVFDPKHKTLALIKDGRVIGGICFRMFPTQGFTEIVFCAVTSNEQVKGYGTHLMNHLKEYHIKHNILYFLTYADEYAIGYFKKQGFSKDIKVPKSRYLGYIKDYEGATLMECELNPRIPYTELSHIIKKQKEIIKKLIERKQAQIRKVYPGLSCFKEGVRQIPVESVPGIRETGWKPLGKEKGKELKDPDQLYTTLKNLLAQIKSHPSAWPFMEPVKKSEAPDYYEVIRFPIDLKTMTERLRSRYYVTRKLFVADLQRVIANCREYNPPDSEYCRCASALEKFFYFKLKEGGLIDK
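ThioGlo1-coupled HAT assay: 20nM GCN5L2, 70uM acetyl-CoA, 75uM H3(1-25) peptide, pH 7.5. Fluorescence read at 340/540nm at start and after 20 min at room temperature.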
TDP1 block = TDP1 (human) enzyme inhibition | hit rate 0.28% among 350,000 | Potency, µM (top dose mostly 130 µM), usual class: inhibitors | recombinant TDP1, AlphaScreen DNA substrate cleavage | AID 485290; also: nearly all actives have a fitted effect of over 40% in size
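Enzyme-compound mixtures sat 15 min at room temperature, followed by a 5 min reaction with 15 nM final substrate and 10 min with AlphaScreen beads. Recombinant human Tdp1 was used at 1 nM final.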
PLK1 PBD block = blocks phosphopeptide binding to human PLK1 polo-box domain; P53350; Plk1 PBD binding of FITC phosphopeptide, fluorescence polarization; Potency, µM, most hits filed as inhibitors; hit rate 2.8% among 360,000; also: series mostly up to about 57 µM; nearly all actives have a fitted effect of over 65% in size
DT40 TDP1 no CPT = qHTS for Inhibitors of human tyrosyl-DNA phosphodiesterase 1 (TDP1): qHTS in cells in absence of CPT; AID 686978, 2013; Potency, µM (doses to about 46.2 µM), actives largely listed as inhibitors; DT40 Tdp1-/- hTDP1 cells, no CPT, ATP luminescence, 48 h; hit rate 15% among 420,000; also: nearly all actives have a fitted effect of over 55% in size
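Readout: luminescence from CellTiter-Glo after 30 min in the dark at RT. Cells: DT40 Tdp1-/- with stable hTDP1, 400/well. Exposure: compounds alone, ≥48 hr, 37 °C.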
DT40 TDP1 CPT = DT40-hTDP1 cell growth loss with CPT; chicken DT40 Tdp1-/-;hTDP1 cells + 20 nM CPT, ATP luminescence, 48 h; Potency, µM (doses to about 46.2 µM), hits mostly inhibitors; hit rate 12% among 420,000; also: nearly all actives have a fitted effect of over 55% in size
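Cell growth measured by CellTiter-Glo luminescence after a minimum 48 h, 37 C compound exposure with 20 nM CPT in Tdp1-knockout DT40 cells stably expressing hTDP1, seeded 400/well; qHTS titration format.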
VDR inhibitor = inhibitors of human vitamin D receptor; Potency, µM, hits mostly inhibitors; VDR-SRC2-3 peptide fluorescence polarization, 2 h; AID 504847; P11473; hit rate 0.93% among 400,000
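Fluorescence polarization assay of small-molecule disruption of VDR binding to coregulator peptide SRC2-3. Compounds and controls pin-transferred, then read after 2 h incubation at ambient room temperature.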
Of the large screens only hits and unclear results are named; the others gave an inactive call. Calls follow the shape of the dose curve; as a rule, active = well fitted curve in the direction sought with a large enough effect; inconclusive = small, poorly fitted or top-dose-only effect, or another doubt; inactive = no such curve, though single readings can be large; an effect the other way counts as inactive or inconclusive.

COc1ccc(N2C(=O)CC(Sc3n[nH]c(-c4ccccc4)n3)C2=O)cc1 (configuration not stated)	PLK1 PBD block 27µM, DT40 TDP1 no CPT 1.2µM, DT40 TDP1 CPT 0.46µM
O=C(CCC1N=C2c3ccccc3N=C(SCC(=O)Nc3ccc(F)cc3)N2C1=O)NCc1cccs1 (configuration not stated)	DT40 TDP1 no CPT 15µM, DT40 TDP1 CPT 15µM (no result: PLK1 PBD block)
CCc1ccc(/C=C2/Sc3ccccc3N(CC(=O)NCCCN3CCOCC3)C2=O)cc1	DT40 TDP1 no CPT 21µM, DT40 TDP1 CPT inconclusive
COc1ccc(C)cc1S(=O)(=O)NCC(c1ccc(N(C)C)cc1)N1CCc2ccccc21 (configuration not stated)	DT40 TDP1 no CPT inconclusive, DT40 TDP1 CPT inconclusive (no result: PLK1 PBD block)
O=C(COC(=O)c1ccc(Cl)nc1)c1ccc2c(c1)OCCO2	DT40 TDP1 CPT inconclusive
CC(C)COc1ccc(CNC(=S)Nc2ccccc2)cc1Cl	DT40 TDP1 no CPT 25.9µM, DT40 TDP1 CPT inconclusive (no result: TDP1 block)
Cc1ccccc1Nc1nc(N)[nH]c(=O)c1N=O	DT40 TDP1 no CPT inconclusive, DT40 TDP1 CPT inconclusive (no result: GCN5L2 inh, TDP1 block, VDR inhibitor)
COc1ccc(-n2nc(C(=O)Nc3cccc(C)n3)c3c4ccccc4n(C)c3c2=O)cc1	none (no result: PLK1 PBD block)
Cc1nc2c(OCc3ccccc3)cccn2c1N(C)C(=O)C1CCCCC1	DT40 TDP1 no CPT inconclusive, DT40 TDP1 CPT inconclusive (no result: GCN5L2 inh, TDP1 block, VDR inhibitor)
CC1(C)CC(=O)C2=C(C1)OC(N)=C(C#N)C2c1ccoc1 (configuration not stated)	none
COC(CNC(=O)CCc1c(C)nc2c(-c3ccc(F)cc3)c(C)nn2c1C)OC	PLK1 PBD block 30µM, DT40 TDP1 no CPT inconclusive
Cc1ccc(NC(=O)CSc2nc3c(c(=O)[nH]2)CN(Cc2ccc(F)cc2)CC3)cc1C	DT40 TDP1 no CPT inconclusive, DT40 TDP1 CPT inconclusive
C#Cc1ccccc1OCCCN1CCC(C(O)(c2ccccc2)c2ccccc2)CC1	DT40 TDP1 no CPT 8.2µM, DT40 TDP1 CPT 9.2µM (no result: GCN5L2 inh, TDP1 block, VDR inhibitor)
Cc1ccc(NC(=S)N(Cc2ccccc2)C(C)C)cc1	DT40 TDP1 no CPT inconclusive
CCCCN1C[C@H](COC(=O)CCC)Oc2cccc(F)c2S1(=O)=O	none (no result: GCN5L2 inh, TDP1 block)
N[C@@H](CCS(=O)O)C(=O)O	DT40 TDP1 CPT inconclusive (no result: PLK1 PBD block)
Cc1ccccc1CN1CCN(C(=O)c2ccc(S(=O)(=O)NCc3ccco3)cc2)CC1	DT40 TDP1 no CPT inconclusive, DT40 TDP1 CPT inconclusive
Cc1ccc2sc(N(CCCN(C)C)C(=O)CCS(=O)(=O)c3ccccc3)nc2c1C	PLK1 PBD block inconclusive, DT40 TDP1 no CPT 2.6µM, DT40 TDP1 CPT 2.3µM
CCn1nc(C(=O)NCC(c2cccs2)N2CCOCC2)c2ccccc2c1=O (configuration not stated)	DT40 TDP1 no CPT 21µM, DT40 TDP1 CPT 15µM
COC(=O)c1cc(C(=O)N2CCOCC2)cc([N+](=O)[O-])c1	none
CCC(OC(=O)C(C)N1C(=O)C(=O)c2ccccc21)C(=O)Nc1ccccc1OC (configuration not stated)	DT40 TDP1 no CPT 5.8µM, DT40 TDP1 CPT 4.6µM
Cc1cc(C)nc(SCC(=O)N2CCc3ccccc32)n1	none (no result: GCN5L2 inh, TDP1 block)
Cc1ccc(C(=O)NNC(=O)c2n[nH]c(=O)c3ccccc23)cc1C	none
Cc1cccc(NC(=S)NCCc2ccccc2)n1	PLK1 PBD block 34µM, DT40 TDP1 no CPT 16µM, DT40 TDP1 CPT inconclusive
C[C@H](CO)N1C[C@H](C)[C@@H](CN(C)Cc2ccc(Oc3ccccc3)cc2)Oc2cc(Br)ccc2S1(=O)=O	DT40 TDP1 no CPT 12µM, DT40 TDP1 CPT 23µM (no result: GCN5L2 inh, TDP1 block, VDR inhibitor)
COC(=O)[C@@]12C[C@@H](CC(=O)NCCC(C)C)C(=O)N(Cc3cccc4ccccc34)C1=CCC(C)(C)C2	DT40 TDP1 no CPT 21µM, DT40 TDP1 CPT inconclusive (no result: GCN5L2 inh, TDP1 block, VDR inhibitor)
Cn1nc(C(=O)NNC(=O)Cc2ccc(S(=O)(=O)N3CCOCC3)s2)c2ccccc2c1=O	none (no result: GCN5L2 inh, TDP1 block)
Cc1c(C(=O)N2CCN(c3cccc(Cl)c3)CC2)cccc1[N+](=O)[O-]	PLK1 PBD block 29.9µM, DT40 TDP1 no CPT 16.4µM, DT40 TDP1 CPT 16.4µM, VDR inhibitor inconclusive
CCOc1[nH]n(-c2ccccc2)c(=O)c1C=Nc1ccc(Cl)cc1	DT40 TDP1 no CPT 14.6µM, DT40 TDP1 CPT inconclusive
O=[N+]([O-])c1ccc(Oc2ccc(S(=O)(=O)N3CCCCC3)cc2)cc1	DT40 TDP1 no CPT 15µM, DT40 TDP1 CPT 16µM
CCOC(=O)C1=C(COC(=O)c2ccco2)NC(=O)NC1CC (configuration not stated)	none
COc1cccc(C2C(C(=O)c3cccs3)=C(O)C(=O)N2CCN2CCOCC2)c1OC (configuration not stated)	PLK1 PBD block inconclusive (no result: TDP1 block)
CC(C)(C)c1ccc(NC(=O)COC(=O)C2(C)CC2(Cl)Cl)cc1 (configuration not stated)	DT40 TDP1 no CPT 23.1µM, DT40 TDP1 CPT inconclusive
CN(C)c1ccc(-c2cncnc2NCCN2CCOCC2)cc1	DT40 TDP1 no CPT 1.16µM, DT40 TDP1 CPT 0.92µM, VDR inhibitor 39.8µM (no result: TDP1 block, PLK1 PBD block)
C=CCn1c(CSCc2ccc(Cl)cc2Cl)nnc1SCC(=O)Nc1ccc(C(=O)O)cc1	none
Brc1ccc2oc3c(N4CCOCC4)ncnc3c2c1	DT40 TDP1 no CPT 11.6µM, DT40 TDP1 CPT inconclusive
CNc1cncc(-c2ccc(F)cc2F)n1	none (no result: GCN5L2 inh, TDP1 block, VDR inhibitor)
Cc1cccc(NC(=O)c2ccccc2NC(=O)c2ccccc2)n1	DT40 TDP1 no CPT 18.4µM, DT40 TDP1 CPT inconclusive (no result: TDP1 block)
CCOC1=C2[C@H](c3ccccc3Cl)N(S(=O)(=O)c3ccc(C)cc3)C[C@H]2C(C#N)(C#N)C(C#N)(C#N)C1	PLK1 PBD block 27µM, DT40 TDP1 no CPT 9.2µM, DT40 TDP1 CPT 4.6µM (no result: GCN5L2 inh, TDP1 block, VDR inhibitor)
NC(=NCCc1ccccc1)NS(=O)(=O)c1ccccc1F	none
